# In PMC7862700, “An all-to-all approach to the identification of sequence-specific readers for epigenetic DNA modifications on cytosine”:
# Tests used:
# Test in all cases: DAPPL (digital affinity profiling via proximity ligation, sequencing); 10 mM Tris-HCl pH 7.5, 50 mM NaCl, 1 mM DTT, 4% glycerol, room temperature, 30 min; GST-TFs on glutathione beads, 16-mer random dsDNA library, 0.1% formaldehyde crosslink after washing; high values mean tight binding
# Conditions in all cases: protein: recombinant; tags: N-terminal GST; dsDNA, one strand shown
# [1] = target: T1, FLI1 (Homo sapiens, UniProt Q01543 1-452)
# T1 sequence: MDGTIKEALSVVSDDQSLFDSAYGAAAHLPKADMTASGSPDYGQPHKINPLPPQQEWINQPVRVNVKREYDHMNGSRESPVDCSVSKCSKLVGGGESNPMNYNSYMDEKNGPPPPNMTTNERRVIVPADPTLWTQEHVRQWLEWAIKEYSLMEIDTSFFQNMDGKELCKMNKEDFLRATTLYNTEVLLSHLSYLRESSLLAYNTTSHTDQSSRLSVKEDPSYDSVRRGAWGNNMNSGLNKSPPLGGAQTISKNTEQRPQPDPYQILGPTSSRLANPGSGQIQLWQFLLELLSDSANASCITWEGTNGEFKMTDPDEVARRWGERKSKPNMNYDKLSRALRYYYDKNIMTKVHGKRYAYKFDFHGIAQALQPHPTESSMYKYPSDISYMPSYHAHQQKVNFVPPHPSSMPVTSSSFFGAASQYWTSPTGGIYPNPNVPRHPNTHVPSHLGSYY
# Summary of the method: (§1)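 Pools were built from human transcription factors expressed in yeast as GST fusions, captured on glutathione beads and DNA-barcoded, along with a tag-only sample. Incubation with 200 nmole of a 16-mer random double-stranded DNA library lasted 30 min at room temperature in Tris/NaCl/DTT/glycerol buffer, and was followed by washing, 0.1% formaldehyde crosslinking, proximity ligation, PCR amplification and Illumina NextSeq500 sequencing. Binding signal is the quotient of each hexamer's read frequency for a factor and its frequency for the tag-only sample.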
# [2] = target: T2, GABPA (Homo sapiens, UniProt Q06546 1-454)
# T2 sequence: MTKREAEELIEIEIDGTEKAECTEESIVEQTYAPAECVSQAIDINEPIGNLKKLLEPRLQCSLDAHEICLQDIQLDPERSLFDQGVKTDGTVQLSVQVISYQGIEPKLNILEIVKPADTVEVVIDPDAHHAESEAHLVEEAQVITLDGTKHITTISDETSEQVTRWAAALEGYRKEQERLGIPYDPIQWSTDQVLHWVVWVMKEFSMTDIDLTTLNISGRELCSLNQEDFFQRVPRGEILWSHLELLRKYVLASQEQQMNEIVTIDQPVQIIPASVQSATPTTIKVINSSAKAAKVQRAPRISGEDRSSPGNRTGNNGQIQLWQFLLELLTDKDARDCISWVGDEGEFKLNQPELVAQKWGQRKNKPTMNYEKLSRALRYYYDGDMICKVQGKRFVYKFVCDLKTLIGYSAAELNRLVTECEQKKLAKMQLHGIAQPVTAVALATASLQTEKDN
# Summary of the method: as §1
# [3] = target: T3, ERG (Homo sapiens, UniProt P11308 1-479)
# T3 sequence: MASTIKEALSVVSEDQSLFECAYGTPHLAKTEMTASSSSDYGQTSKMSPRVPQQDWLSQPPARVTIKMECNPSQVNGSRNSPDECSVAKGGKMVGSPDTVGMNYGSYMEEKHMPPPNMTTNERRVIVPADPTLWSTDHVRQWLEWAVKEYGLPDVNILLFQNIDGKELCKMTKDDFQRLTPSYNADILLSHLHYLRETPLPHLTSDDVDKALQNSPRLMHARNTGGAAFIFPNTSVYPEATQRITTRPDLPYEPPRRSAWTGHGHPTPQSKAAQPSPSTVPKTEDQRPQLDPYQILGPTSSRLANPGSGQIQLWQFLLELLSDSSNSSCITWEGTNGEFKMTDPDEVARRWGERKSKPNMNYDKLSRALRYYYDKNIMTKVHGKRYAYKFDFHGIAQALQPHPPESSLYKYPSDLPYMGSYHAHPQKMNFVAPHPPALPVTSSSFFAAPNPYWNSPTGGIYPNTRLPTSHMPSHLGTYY
# Summary of the method: as §1
# [4] = target: ELF1 (Homo sapiens, UniProt P32519 1-619)
# Summary of the method: as §1
# [5] = target: T4, EHF (Homo sapiens, UniProt Q9NZC4 1-300)
# T4 sequence: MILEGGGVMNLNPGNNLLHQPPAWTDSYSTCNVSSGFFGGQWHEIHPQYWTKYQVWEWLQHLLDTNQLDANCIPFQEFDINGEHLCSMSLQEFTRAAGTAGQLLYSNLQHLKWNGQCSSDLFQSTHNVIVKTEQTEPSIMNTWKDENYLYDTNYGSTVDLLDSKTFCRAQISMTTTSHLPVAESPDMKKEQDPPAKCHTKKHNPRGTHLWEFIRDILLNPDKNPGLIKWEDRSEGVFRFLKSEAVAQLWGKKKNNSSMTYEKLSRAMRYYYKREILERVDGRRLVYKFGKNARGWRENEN
# Summary of the method: as §1
# [6] = target: SPI1 (Homo sapiens, UniProt P17947 1-270)
# Summary of the method: as §1
# [7] = target: ETV5 (Homo sapiens, UniProt P41161 1-510)
# Summary of the method: as §1
# [8] = target: T5, ETV2 (Homo sapiens, UniProt O00321 1-342)
# T5 sequence: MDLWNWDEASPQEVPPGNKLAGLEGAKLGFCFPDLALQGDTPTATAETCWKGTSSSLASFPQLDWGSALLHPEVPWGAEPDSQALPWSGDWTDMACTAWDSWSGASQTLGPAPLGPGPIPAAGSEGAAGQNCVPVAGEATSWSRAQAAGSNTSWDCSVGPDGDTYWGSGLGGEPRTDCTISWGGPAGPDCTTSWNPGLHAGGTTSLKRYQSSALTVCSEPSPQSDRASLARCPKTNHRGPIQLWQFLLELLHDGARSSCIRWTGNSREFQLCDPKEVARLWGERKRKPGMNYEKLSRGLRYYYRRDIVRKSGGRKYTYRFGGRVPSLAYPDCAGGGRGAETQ
# Summary of the method: as §1
# [9] = target: T6, ETS2 (Homo sapiens, UniProt P15036 1-469)
# T6 sequence: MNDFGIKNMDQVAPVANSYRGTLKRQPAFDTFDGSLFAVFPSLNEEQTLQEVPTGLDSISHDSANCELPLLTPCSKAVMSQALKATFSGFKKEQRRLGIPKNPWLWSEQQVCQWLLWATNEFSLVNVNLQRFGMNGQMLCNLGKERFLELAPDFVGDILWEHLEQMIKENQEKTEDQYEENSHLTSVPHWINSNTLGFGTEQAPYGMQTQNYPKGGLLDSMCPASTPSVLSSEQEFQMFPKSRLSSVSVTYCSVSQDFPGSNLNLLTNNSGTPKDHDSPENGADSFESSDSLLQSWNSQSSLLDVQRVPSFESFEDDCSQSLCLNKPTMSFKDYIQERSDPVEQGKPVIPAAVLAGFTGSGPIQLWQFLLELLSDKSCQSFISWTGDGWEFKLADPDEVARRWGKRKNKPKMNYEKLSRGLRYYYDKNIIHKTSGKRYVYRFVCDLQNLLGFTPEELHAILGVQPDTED
# Summary of the method: as §1
# [10] = target: T7, ETV7 (Homo sapiens, UniProt Q9Y603 1-341)
# T7 sequence: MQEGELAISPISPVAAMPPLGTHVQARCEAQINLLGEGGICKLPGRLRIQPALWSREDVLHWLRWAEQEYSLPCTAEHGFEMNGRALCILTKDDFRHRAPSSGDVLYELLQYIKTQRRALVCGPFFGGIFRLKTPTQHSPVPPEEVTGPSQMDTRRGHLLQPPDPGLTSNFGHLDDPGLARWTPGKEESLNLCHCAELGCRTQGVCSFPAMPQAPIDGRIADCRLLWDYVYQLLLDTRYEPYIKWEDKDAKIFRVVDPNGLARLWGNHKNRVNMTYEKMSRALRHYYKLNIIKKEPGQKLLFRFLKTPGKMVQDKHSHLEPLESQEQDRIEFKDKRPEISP
# Summary of the method: as §1
# [11] = target: T8, ETV3 (Homo sapiens, UniProt P41162-2 1-143)
# T8 sequence: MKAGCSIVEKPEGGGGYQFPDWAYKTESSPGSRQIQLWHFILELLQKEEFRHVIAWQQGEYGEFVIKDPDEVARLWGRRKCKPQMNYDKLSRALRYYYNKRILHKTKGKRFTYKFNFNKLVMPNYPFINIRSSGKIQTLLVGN
# Summary of the method: as §1
# [12] = target: ETV6 (Homo sapiens, UniProt P41212 1-452)
# Summary of the method: as §1
# Sequence of ETV5 (P41161 whole entry): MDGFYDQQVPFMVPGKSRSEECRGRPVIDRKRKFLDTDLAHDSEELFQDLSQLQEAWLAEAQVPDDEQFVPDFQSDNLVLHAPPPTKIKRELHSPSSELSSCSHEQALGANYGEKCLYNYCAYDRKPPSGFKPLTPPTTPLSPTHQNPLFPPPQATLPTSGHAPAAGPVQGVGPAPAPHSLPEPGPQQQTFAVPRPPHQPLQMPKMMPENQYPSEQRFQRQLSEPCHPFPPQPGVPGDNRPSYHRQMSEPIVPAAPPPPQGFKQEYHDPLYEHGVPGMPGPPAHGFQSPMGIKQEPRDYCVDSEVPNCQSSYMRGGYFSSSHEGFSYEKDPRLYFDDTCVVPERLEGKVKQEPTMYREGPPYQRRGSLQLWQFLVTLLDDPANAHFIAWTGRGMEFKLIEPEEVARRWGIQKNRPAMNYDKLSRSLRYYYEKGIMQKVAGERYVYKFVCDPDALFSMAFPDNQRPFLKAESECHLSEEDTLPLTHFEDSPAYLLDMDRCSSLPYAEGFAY
# Sequence of ELF1 (P32519 whole entry): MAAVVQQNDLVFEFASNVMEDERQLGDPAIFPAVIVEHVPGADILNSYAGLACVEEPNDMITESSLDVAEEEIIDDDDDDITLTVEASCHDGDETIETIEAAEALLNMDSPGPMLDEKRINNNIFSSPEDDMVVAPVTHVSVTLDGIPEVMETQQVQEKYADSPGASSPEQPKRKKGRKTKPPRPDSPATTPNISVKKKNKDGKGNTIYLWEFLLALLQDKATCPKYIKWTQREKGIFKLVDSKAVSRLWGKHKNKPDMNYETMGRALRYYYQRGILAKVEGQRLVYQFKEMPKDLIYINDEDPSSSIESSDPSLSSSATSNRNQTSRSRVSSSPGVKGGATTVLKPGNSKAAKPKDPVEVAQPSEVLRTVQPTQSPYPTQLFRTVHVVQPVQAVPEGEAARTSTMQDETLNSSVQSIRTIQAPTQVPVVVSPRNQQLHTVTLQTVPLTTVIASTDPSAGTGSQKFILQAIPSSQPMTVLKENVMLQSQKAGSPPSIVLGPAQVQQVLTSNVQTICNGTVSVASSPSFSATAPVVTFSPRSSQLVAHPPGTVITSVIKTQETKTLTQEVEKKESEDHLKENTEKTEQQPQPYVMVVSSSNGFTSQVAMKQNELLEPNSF
# Sequence of ETV6 (P41212 whole entry): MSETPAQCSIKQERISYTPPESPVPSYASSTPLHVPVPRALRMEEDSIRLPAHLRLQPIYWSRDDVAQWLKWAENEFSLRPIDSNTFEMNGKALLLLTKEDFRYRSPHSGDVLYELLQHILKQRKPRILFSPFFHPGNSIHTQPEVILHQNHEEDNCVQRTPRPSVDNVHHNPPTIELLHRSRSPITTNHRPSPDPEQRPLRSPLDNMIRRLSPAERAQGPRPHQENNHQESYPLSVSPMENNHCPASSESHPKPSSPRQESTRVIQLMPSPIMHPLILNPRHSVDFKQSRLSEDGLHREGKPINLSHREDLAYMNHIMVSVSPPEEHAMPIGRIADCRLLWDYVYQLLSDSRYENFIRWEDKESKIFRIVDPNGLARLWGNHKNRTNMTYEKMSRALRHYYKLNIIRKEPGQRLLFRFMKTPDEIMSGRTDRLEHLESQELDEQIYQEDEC
sequence,measurement,setting,value
GGTTAT,binding signal,[1],"1.07 fold enrichment (6-mer frequency, TF over GST control)"
same,binding signal,[2],"1.03 fold enrichment (6-mer frequency, TF over GST control)"
same,binding signal,[3],"1.04 fold enrichment (6-mer frequency, TF over GST control)"
same,binding signal,[4],"1.01 fold enrichment (6-mer frequency, TF over GST control)"
same,binding signal,[5],"1.03 fold enrichment (6-mer frequency, TF over GST control)"
same,binding signal,[6],"1 fold enrichment (6-mer frequency, TF over GST control)"
same,binding signal,[7],"1.09 fold enrichment (6-mer frequency, TF over GST control)"
same,binding signal,[8],"1.09 fold enrichment (6-mer frequency, TF over GST control)"
same,binding signal,[9],"1.04 fold enrichment (6-mer frequency, TF over GST control)"
same,binding signal,[10],"1.12 fold enrichment (6-mer frequency, TF over GST control)"
same,binding signal,[11],"1.05 fold enrichment (6-mer frequency, TF over GST control)"
same,binding signal,[12],"1.03 fold enrichment (6-mer frequency, TF over GST control)"
